According to the supplement of paper PMC11732987, “Enantioselective OTUD7B fragment discovery through chemoproteomics screening and high-throughput optimisation” (Communications Chemistry, 2025):

Columns and labels:
Assay in all cases: log2 ratio of Biotin-Ahx-Ub-VS probe labelling (fragment/DMSO); higher = less target engagement (more negative = stronger competition), active = hit call of the paper (q ≤ 0.05, log2 ratio ≤ -1)
Conditions in all cases: compound concentration: 200 uM; treatment time: 3 h
[1] = target: T1, USP42 (UniProt Q9H9J4)
T1 sequence (whole entry): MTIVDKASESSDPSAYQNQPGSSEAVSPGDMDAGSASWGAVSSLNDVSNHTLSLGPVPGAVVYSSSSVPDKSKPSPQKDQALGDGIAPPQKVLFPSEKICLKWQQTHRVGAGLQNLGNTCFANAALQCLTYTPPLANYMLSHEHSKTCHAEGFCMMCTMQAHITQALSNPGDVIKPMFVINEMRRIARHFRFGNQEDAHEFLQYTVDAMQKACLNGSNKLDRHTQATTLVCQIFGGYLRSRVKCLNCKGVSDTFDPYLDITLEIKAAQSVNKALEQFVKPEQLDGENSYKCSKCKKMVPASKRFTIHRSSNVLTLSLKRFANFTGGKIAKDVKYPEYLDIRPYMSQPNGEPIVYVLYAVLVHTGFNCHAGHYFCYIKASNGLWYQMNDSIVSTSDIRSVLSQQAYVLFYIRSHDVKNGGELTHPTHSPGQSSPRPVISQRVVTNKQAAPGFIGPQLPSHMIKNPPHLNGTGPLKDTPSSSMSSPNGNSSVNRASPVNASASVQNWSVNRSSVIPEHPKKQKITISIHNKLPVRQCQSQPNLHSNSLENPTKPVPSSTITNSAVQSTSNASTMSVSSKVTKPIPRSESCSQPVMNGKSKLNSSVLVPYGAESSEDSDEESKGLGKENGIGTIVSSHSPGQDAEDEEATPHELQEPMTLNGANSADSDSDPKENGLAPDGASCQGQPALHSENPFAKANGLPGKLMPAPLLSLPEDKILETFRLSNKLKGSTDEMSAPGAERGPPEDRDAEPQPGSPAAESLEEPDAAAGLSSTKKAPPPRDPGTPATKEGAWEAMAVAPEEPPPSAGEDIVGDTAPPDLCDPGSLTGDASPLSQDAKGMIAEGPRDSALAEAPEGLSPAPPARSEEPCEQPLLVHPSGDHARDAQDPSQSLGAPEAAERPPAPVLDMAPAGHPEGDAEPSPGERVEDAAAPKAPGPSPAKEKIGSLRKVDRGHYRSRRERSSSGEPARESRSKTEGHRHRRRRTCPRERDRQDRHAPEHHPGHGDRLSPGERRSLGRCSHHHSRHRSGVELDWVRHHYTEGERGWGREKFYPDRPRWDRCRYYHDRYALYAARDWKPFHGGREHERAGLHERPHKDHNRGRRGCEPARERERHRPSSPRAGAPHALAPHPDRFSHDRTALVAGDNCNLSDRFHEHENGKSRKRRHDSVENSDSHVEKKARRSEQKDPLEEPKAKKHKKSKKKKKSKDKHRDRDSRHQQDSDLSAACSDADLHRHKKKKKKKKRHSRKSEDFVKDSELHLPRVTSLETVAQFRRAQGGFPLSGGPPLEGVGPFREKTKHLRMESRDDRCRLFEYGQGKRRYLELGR
Procedure, shortened: (§1)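 HEK293T lysate (495 µg per sample, in Tris/CHAPS/IGEPAL buffer with protease inhibitors) was exposed in triplicate for 3 h to fragment at 200 µM or to vehicle, then to Biotin-Ahx-Ub-VS at 0.5 µM final for 1 h. Labelled DUBs were enriched on NeutrAvidin, digested with LysC and trypsin, and analysed by diaPASEF LC-MS/MS. Spectronaut label-free quantities were normalised to the global median, and values are average log2 ratios of fragment over vehicle from an unpaired t-test. Only proteins with ≥2 unique peptides were used.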

[2] = target: USP46 (UniProt P62068)
Procedure, shortened: as §1

[3] = target: T2, USP47 (UniProt Q96K76)
T2 sequence (whole entry): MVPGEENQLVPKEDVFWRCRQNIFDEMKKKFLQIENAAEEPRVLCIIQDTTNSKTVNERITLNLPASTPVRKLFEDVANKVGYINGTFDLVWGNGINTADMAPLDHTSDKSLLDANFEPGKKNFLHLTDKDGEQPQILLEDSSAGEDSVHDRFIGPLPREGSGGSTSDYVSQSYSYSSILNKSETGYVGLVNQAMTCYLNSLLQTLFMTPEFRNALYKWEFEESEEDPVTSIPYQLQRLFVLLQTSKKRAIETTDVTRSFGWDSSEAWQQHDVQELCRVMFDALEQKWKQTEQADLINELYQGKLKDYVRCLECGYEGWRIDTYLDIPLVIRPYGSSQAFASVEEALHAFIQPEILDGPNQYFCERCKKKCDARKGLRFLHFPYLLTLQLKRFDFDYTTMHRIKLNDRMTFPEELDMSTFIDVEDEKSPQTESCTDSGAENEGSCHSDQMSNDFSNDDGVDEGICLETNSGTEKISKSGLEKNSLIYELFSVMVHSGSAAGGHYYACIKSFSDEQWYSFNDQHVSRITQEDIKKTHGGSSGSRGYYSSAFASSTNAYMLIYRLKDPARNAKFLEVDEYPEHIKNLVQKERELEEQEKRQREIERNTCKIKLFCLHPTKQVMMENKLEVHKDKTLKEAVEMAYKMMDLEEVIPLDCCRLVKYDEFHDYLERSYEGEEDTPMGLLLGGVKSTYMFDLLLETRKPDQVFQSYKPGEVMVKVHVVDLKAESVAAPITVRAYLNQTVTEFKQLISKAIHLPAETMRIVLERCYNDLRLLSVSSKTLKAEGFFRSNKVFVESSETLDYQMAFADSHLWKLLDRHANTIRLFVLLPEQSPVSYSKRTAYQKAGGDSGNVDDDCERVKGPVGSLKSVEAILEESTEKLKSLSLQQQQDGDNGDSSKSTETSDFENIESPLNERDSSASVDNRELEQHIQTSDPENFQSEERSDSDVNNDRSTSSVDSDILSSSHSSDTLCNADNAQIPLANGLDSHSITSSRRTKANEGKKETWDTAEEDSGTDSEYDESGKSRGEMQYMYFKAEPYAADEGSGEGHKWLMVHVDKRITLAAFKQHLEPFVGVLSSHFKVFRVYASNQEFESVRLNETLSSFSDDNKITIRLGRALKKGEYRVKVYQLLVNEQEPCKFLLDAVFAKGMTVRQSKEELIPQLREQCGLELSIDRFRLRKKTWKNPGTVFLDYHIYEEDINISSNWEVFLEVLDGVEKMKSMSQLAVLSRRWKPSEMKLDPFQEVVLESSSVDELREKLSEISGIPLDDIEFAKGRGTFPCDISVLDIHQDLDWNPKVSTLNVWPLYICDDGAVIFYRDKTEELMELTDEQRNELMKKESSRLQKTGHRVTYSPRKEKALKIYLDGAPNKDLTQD
Procedure, shortened: as §1

[4] = target: T3, USP48 (UniProt Q86UV5)
T3 sequence (whole entry): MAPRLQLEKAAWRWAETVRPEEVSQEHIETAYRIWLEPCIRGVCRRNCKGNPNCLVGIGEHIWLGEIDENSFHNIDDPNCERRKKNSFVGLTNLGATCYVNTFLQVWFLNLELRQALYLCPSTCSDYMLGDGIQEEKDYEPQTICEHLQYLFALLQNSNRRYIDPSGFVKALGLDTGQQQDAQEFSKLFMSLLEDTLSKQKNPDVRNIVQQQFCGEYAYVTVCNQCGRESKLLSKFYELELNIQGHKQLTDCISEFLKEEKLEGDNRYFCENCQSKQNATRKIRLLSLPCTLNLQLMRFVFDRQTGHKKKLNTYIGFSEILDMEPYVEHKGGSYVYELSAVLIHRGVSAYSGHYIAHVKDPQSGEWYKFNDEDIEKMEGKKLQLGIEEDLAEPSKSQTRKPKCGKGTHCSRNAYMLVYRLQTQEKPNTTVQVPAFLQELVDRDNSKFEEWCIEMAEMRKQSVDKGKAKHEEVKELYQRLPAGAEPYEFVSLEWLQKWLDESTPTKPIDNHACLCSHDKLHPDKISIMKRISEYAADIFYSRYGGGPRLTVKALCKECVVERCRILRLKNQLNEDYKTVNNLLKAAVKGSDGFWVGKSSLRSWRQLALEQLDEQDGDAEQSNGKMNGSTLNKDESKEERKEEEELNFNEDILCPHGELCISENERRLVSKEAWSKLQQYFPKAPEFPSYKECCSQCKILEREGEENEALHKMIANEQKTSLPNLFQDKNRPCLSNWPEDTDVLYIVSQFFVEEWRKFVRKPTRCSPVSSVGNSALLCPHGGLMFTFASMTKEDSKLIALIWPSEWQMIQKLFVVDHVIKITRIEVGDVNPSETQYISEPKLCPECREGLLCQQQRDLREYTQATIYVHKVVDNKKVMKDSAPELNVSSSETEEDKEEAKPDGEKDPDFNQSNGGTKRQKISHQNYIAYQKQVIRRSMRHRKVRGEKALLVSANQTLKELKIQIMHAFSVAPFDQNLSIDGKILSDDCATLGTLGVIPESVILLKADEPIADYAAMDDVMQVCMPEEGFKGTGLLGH
Procedure, shortened: as §1

[5] = target: T4, USP5 (UniProt P45974)
T4 sequence (whole entry): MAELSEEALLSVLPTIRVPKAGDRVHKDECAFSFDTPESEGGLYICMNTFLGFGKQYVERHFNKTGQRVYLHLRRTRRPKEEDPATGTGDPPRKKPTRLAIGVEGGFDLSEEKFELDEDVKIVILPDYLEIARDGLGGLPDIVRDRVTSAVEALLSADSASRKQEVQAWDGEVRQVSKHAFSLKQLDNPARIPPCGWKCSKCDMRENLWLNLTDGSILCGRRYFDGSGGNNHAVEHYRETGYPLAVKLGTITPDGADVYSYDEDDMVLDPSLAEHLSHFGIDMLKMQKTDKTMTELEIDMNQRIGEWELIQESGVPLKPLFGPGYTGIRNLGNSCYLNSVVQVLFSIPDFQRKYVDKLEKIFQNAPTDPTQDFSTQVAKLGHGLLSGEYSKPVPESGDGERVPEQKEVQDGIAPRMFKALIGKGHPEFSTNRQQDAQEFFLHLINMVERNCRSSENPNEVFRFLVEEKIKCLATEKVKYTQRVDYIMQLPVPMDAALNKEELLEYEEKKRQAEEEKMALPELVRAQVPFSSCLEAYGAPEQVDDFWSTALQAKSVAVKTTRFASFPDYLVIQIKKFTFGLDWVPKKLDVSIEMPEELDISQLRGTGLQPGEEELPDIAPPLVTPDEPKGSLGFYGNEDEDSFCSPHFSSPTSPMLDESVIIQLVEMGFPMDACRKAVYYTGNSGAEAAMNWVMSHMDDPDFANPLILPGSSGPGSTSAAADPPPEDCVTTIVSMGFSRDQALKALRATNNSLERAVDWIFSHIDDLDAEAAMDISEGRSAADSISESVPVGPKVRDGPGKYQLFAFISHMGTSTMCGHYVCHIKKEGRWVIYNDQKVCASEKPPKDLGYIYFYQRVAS
Procedure, shortened: as §1

[6] = target: USP54 (UniProt Q70EL1)
Procedure, shortened: as §1

[7] = target: USP7 (UniProt Q93009)
Procedure, shortened: as §1

[8] = target: T5, USP8 (UniProt P40818)
T5 sequence (whole entry): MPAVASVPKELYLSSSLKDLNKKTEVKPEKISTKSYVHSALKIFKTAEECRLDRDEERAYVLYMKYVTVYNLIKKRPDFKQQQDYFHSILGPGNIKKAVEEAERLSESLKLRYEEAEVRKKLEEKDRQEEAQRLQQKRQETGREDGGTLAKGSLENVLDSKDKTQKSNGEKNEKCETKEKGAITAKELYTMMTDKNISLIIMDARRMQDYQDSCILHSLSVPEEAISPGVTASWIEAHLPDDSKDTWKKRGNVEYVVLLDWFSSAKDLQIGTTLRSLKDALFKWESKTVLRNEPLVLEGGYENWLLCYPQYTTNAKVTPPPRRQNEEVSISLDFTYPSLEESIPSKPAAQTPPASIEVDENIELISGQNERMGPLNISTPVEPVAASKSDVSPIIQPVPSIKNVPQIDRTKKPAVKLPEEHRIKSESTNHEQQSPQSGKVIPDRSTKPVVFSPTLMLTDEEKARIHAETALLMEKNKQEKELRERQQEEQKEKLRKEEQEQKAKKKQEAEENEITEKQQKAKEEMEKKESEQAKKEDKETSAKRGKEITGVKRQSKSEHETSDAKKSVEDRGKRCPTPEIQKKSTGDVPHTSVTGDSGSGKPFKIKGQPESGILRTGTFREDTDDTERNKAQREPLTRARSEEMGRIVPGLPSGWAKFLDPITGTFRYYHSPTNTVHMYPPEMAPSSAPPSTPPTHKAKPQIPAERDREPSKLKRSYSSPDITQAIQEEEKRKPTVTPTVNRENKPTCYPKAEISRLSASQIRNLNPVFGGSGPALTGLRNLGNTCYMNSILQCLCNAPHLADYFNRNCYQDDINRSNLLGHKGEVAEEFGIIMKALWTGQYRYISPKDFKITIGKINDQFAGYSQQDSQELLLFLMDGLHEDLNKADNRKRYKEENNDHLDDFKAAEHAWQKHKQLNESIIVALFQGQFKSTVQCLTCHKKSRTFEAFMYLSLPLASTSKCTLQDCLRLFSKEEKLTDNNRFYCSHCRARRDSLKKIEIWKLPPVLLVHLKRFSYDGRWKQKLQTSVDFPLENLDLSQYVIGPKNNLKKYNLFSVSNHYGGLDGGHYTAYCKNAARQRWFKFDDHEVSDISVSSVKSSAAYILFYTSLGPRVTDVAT
Procedure, shortened: as §1

[9] = target: USP9X (UniProt Q93008)
Procedure, shortened: as §1

[10] = target: UniProt O00487
Procedure, shortened: as §1

Measured: log2 ratio of Biotin-Ahx-Ub-VS probe labelling

Sequence of USP54 (Q70EL1 whole entry): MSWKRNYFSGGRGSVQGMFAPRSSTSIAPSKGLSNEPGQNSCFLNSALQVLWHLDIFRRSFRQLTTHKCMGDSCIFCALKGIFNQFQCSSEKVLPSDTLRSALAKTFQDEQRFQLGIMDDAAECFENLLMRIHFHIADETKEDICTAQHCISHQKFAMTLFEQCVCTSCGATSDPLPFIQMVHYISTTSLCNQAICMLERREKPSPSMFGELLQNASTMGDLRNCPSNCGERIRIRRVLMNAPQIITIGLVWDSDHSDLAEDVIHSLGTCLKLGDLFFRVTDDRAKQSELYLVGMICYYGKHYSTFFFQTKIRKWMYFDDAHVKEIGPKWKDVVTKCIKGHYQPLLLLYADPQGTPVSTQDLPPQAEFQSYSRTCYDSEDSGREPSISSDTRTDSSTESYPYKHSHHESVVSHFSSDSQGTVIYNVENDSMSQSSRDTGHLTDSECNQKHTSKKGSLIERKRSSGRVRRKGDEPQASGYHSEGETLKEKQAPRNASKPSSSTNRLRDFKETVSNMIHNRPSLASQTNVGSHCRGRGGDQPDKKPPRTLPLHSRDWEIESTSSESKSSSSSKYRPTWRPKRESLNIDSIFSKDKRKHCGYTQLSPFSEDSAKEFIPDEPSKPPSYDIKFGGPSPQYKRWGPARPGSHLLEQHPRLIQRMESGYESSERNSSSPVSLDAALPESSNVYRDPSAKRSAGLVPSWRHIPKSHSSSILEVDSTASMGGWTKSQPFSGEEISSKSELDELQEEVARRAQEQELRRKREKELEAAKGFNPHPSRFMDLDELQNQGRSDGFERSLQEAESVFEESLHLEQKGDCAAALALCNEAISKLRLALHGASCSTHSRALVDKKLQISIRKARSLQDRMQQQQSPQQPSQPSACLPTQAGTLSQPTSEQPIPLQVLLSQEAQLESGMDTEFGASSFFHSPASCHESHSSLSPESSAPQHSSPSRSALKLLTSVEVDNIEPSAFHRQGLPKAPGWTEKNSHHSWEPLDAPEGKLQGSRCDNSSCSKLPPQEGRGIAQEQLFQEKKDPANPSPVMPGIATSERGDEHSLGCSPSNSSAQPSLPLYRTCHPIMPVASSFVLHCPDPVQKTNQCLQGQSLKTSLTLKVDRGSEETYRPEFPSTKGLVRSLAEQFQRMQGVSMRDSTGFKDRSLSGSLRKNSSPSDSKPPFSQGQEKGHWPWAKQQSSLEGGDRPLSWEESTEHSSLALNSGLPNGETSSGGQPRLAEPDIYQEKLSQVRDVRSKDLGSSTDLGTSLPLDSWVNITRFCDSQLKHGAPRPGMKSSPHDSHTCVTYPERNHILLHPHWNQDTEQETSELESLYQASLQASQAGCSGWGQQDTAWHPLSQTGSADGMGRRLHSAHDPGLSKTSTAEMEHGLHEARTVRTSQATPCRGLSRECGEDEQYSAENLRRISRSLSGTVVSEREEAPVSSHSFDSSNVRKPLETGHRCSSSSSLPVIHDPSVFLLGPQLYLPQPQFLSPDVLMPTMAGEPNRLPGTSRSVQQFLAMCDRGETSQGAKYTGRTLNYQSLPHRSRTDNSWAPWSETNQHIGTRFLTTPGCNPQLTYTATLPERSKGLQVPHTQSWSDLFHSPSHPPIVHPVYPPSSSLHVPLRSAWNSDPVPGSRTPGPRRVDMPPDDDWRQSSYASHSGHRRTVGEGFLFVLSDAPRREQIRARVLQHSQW
Sequence of USP46 (P62068 whole entry): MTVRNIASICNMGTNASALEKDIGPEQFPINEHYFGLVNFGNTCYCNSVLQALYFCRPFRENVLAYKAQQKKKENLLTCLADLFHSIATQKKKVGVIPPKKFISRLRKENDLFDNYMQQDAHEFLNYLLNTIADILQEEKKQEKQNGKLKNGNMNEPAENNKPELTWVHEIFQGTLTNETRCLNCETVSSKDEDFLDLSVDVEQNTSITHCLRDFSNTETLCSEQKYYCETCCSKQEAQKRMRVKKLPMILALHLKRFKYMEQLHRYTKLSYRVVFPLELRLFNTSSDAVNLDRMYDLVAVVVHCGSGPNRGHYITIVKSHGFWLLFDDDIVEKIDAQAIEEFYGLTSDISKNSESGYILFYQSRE
Sequence of UniProt O00487 (O00487 whole entry): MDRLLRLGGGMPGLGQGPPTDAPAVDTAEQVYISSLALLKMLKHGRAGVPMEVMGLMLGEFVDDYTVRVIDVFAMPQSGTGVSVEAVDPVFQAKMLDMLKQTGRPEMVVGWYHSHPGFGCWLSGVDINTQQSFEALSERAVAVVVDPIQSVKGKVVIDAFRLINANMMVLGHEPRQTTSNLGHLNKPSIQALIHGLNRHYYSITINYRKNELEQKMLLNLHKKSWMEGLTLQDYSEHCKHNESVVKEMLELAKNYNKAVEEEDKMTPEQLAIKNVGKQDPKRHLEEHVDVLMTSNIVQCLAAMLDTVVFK
Sequence of USP9X (Q93008 whole entry): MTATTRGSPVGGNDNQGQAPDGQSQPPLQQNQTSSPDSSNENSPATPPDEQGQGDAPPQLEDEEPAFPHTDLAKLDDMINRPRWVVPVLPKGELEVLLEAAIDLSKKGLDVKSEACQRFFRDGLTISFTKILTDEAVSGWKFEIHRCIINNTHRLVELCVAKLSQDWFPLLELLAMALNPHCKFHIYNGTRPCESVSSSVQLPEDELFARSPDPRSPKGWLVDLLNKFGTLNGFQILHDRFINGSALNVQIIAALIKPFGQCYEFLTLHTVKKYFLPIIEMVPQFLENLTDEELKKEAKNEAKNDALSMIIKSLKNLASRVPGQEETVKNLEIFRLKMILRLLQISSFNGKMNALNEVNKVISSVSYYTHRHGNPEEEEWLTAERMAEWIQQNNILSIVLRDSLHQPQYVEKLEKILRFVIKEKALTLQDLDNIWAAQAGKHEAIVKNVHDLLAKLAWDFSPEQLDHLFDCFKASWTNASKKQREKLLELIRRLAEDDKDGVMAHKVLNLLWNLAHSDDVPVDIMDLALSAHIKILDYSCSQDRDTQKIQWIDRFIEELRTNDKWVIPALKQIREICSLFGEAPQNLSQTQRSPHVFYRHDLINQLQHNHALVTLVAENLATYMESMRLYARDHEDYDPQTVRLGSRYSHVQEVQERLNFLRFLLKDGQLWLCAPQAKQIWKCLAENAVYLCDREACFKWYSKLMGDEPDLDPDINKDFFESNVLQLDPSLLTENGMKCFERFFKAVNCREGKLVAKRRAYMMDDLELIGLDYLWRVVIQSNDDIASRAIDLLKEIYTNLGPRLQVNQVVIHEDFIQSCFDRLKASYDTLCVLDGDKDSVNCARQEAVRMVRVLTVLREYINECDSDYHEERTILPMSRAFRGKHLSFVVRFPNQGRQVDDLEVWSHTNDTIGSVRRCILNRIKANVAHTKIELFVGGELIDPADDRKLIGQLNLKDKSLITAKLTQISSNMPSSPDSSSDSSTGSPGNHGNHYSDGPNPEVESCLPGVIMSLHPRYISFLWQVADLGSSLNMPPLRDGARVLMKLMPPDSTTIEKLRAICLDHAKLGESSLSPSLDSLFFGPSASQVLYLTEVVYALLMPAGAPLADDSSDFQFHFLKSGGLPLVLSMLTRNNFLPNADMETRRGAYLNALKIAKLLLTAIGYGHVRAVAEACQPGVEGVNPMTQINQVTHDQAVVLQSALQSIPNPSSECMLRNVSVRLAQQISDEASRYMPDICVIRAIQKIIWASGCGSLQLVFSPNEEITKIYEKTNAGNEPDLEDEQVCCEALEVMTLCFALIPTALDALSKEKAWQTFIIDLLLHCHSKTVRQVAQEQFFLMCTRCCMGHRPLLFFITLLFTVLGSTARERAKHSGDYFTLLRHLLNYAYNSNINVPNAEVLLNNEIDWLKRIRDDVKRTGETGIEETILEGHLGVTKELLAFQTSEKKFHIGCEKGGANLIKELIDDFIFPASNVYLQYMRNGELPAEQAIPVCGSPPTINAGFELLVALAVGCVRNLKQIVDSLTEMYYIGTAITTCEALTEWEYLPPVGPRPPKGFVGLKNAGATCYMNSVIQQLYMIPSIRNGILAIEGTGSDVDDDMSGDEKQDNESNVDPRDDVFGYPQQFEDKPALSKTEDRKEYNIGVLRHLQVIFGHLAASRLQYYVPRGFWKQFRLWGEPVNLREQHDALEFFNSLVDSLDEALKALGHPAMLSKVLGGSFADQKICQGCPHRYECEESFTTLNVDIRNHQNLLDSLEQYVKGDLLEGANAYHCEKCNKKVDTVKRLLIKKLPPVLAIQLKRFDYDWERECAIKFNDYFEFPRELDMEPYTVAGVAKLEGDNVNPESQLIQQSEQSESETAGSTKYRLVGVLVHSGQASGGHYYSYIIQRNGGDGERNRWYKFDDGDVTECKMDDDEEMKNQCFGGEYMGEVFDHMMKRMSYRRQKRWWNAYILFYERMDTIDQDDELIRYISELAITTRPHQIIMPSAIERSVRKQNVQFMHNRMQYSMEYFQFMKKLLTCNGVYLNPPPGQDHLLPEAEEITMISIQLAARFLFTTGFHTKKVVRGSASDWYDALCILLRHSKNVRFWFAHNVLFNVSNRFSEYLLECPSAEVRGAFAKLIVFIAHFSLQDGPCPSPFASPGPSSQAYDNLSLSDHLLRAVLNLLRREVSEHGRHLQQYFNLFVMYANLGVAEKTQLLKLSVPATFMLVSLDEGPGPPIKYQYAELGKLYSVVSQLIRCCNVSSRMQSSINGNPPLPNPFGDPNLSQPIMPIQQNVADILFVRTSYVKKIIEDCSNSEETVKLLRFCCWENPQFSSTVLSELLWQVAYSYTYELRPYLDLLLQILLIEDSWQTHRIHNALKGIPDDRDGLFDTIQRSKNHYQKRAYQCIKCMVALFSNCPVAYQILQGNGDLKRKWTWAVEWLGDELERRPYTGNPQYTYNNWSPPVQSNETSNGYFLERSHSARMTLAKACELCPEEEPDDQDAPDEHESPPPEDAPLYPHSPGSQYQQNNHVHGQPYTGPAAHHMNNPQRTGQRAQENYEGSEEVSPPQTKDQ

O=C(CCl)NCc1cccc(F)c1
inactive: [1] -0.105 | [2] 0.151 | [3] -0.193 | [4] -0.0573 | [5] 0.1 | [6] 0.396 | [7] -0.069 | [8] -0.0486 | [9] 0.0745 | [10] -0.0795
